Data as given in PubChem BioAssay AID652010 (The Scripps Research Institute Molecular Screening Center, 2013).
Screen size: about 370,000 compounds; about 4,100 (1.1%) were called active. Many of the other results were omitted from the sample, so actives are more common in it than they were. Values without a mark were called inactive.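 The calls were made as follows: active = inhibition above the mean over all tested compounds plus 3 SD (cut at about 3.6% in these data); inactive = the rest.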

experiment: DAX1 (NR0B1) inhibitors on StAR promoter, primary screen, cell-based, luminescence, SF-1 (NR5A1), full-length DAX-1 (AID 652010); details: HEK293T StAR-luciferase reporter, SF-1/DAX-1 repression relief; at 6.8 µM; stronger effect = higher value;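 also: 0% = DAX-1 cells with DMSO and 100% = cells lacking DAX-1 with DMSO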

| SMILES | inhibition |
| --- | --- |
| COCCCNC(=O)C[C@H]1C[C@@]2(C(=O)OC)C(=C[C@H](C(C)(C)C)O[C@@H]2C)N(Cc2ccc(Cl)cc2Cl)C1=O | -0.02% |
| COc1cc(/C=C/C(=O)OCC(=O)NCCCc2ccccc2)ccc1O | -0.2% |
| Nc1ccc2c(c1)C(O)c1ccc(Cl)cc1-2 (centres undefined) | 0.66% |
| CCCCCCc1cc2cc(-c3nnc(-c4cccc(OC)c4)o3)c(=O)oc2cc1O | 1.42% |
| Cc1ccc(OCc2nnc(SC/C=C/c3ccccc3)n2Cc2ccco2)cc1 | -0.46% |
| Cc1c(C=O)c2ccccc2n1CC(=O)O | 3.62% (active) |
| C[C@H](O)[C@@H]1CN2CCc3ccc(-c4ccc5c(c4)OCO5)cc3[C@@H]2C[C@@H]1N(C)C(=O)C1CCCCC1 | 0.38% |
| COc1ccc(-c2csc(-c3cccs3)n2)cc1OC | 7.97% (active) |
| C=C(C)C#CC(Cc1ccccc1)N(CC1CC1)/C(N)=N/C(=O)OCc1ccccc1 (centres undefined) | -1.59% |
| CC(CCN1CCC(C(O)(c2ccccc2)c2ccccc2)CC1)Oc1ccc(Cl)cc1 (centres undefined) | 0.18% |
| O=C(O)c1cccc(N=NN2CCCCCC2)c1 | 6.35% (active) |
| Cc1ccc(NC(=O)Cc2cccc(F)c2)c(S(=O)(=O)N2CCOCC2)c1 | -1.09% |
| COC(=O)[C@]12C[C@H](CC(=O)NCc3ccc(C)o3)C(=O)N(CCC3=CCCCC3)C1=C[C@H](C(C)(C)C)O[C@@H]2C | -0.72% |
| COc1ccc(-n2c(COc3ccccc3)nnc2SCC(=O)Nc2ccc3c(c2)OCO3)cc1 | -0.36% |
| CCc1ccc(CN2C(=O)c3ccccc3C2C(=O)NCC2CCCO2)cc1 (centres undefined) | -0.05% |
| O=[N+]([O-])c1ccc2oc(-c3cccc(O)c3)nc2c1 | 5.24% (active) |
| Cc1ccc(C(=O)N/N=C/c2sc(=O)n(Cc3cccc(C(=O)O)c3)c2Cl)cc1 | -0.16% |
| Cc1ccc(CSc2nnc(SCC(=O)NN=Cc3cc(Br)ccc3F)s2)cc1 | -0.52% |
| Cc1ccc(C(=O)Nc2nc(N)n(-c3ccccc3)n2)cc1 | 0.57% |
| CC[C@]12c3[nH]c4cc(CCC(=O)N(C)C)ccc4c3CCN1C(=O)[C@@H](CC(=O)NCc1ccco1)C[C@@H]2C(=O)N1CCN(C(=O)c2ccco2)CC1 | 0.22% |
| C#CCNC(=O)C[C@H]1C[C@@]2(C(=O)OC)C(=C[C@H](C(C)C)O[C@@H]2C2CC2)N(Cc2ccco2)C1=O | 0.65% |
| COC(=O)Cc1nnn2c1[C@H](C)[C@H](c1ccccc1Br)OCC2 | -0.78% |

| SMILES | inhibition |
| --- | --- |
| CCCNC(=O)C1CC(=O)N(c2ccc(OCC(=O)Nc3cccc(C)c3C)cc2)C1 (centres undefined) | 0.23% |
| O=S1(=O)c2ccc(N3CCN(Cc4ccccc4F)CC3)cc2Oc2ccccc2CN1Cc1cn(Cc2ccc(Cl)cc2)nn1 | -0.86% |
| CCOC(=O)N1CCN(C(=O)c2ccc3nc4cc(Cl)ccc4c(=O)n3c2)CC1 | -1.01% |
| O=C(NCCc1ccc(F)cc1)c1ccc(S(=O)(=O)N2CCCCC2)cc1 | -1.79% |
| O=S1(=O)c2ccc(Br)cc2OC[C@H](Cc2ccccc2)N1Cc1cn(Cc2ccccc2)nn1 | 0.43% |
| O=C(Nc1ccccc1)Nc1nnc(COc2ccccc2F)s1 | 0.16% |
| COc1cccc(Nc2nnc(SCC(=O)N3CC(C)OC(C)C3)s2)c1 (centres undefined) | 0.08% |
| Cc1ccc(C(=O)Nc2ccn(C)n2)cc1 | 4.06% (active) |
| O=C(CSc1nc2ccccc2n1Cc1ccccc1Cl)N/N=C\c1c[nH]c2ccccc12 | -0.91% |
| Cc1cc(C)cc(NC(=O)NC2CCCCCCC2)c1 | 3.33% |
| CCCCNC(=O)C[C@H]1C[C@@]2(C(=O)OC)C(=C[C@H](COCc3ccccc3)O[C@@H]2C)N(Cc2ccc(Cl)cc2Cl)C1=O | -0.49% |
| Clc1ccc(Nc2ccc3ccccc3n2)cc1 | 2.89% |
| CN1CCN(c2ccc(NC(=O)c3ccc4c(c3)OCCO4)cc2Cl)CC1 | 4.89% (active) |
| CC(CCN1CCC(C(O)(c2ccccc2)c2ccccc2)CC1)Oc1ccc([N+](=O)[O-])cc1Cl (centres undefined) | -0.6% |
| NN=C(NN=Cc1ccccc1)c1ccccc1 | 0.41% |
| COc1ccc(Nc2ncc(F)c(N3CCOCC3)n2)cc1 | 4.78% (active) |
| COC(=O)c1ccc(CN2C(=O)[C@]3(OCCC=C[C@H]3C)c3c(Br)cccc32)cc1 | 1.3% |
| Cc1ccc(C(=O)C2CCN(CC(=O)NCCC(C)C)CC2)cc1 | -0.3% |
| CN(C)C(=O)CSc1n[nH]c(-c2ccco2)n1 | -0.67% |
| CC(NC(=O)COC(=O)CCC(=O)c1ccc(Cl)cc1)c1ccccc1 (centres undefined) | -0.89% |
| CC[C@]1(O)CC2CN(CCc3c([nH]c4ccccc34)[C@@](C(=O)OC)(c3cc4c(cc3OC)N(C=O)[C@H]3[C@@](O)(C(=O)OC)[C@H](OC(C)=O)[C@]5(CC)C=CCN6CC[C@]43[C@@H]65)C2)C1 (some centres undefined) | 12.9% (active) |
| CCOC(=O)[C@]12CCCCC/C=C\1N(Cc1ccc(OC)cc1)C(=O)[C@H]2CC(=O)N1CCOCC1 | -0.42% |
